Reference: article PMC5700166

How the values were obtained:
Test in all cases: protein-binding microarray (PBM); PBM: ~300 nM protein, 6 mM HEPES pH 7.8, 80 mM KCl, 0.5 mM EDTA, 0.5 mM EGTA, 6% glycerol, 35 ng/ul poly-dIdC, 1% milk, 1 h, room temperature; Ap Aiptasia and Nv Nematostella (sea anemones) / Co Capsaspora / Aq Amphimedon (sponge) / Dm Drosophila / Hu human; RHD is the Rel homology domain; high values mean tight binding
Settings in all cases: dsDNA, one strand shown
GST-Ap-NF-kB RHD = molecular target: T1, GST-Ap-NF-kB RHD (Exaiptasia pallida (Aiptasia), UniProt A0A913YAJ5 2-422)
T1 sequence: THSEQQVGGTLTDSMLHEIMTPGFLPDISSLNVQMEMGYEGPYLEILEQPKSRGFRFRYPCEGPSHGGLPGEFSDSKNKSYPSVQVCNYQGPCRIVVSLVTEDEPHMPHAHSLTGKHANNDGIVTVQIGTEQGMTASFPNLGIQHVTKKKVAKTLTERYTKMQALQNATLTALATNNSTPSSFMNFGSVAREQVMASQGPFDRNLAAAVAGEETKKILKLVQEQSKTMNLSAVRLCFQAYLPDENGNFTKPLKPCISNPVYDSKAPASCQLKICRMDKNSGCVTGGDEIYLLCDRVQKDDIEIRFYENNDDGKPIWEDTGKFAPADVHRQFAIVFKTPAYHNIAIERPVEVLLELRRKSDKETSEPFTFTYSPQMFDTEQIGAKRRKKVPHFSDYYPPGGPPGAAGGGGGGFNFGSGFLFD

[1] = molecular target: T2, GST-Nv-NF-kB (Cys allele) (Nematostella vectensis, UniProt E5G601 2-411)
T2 sequence: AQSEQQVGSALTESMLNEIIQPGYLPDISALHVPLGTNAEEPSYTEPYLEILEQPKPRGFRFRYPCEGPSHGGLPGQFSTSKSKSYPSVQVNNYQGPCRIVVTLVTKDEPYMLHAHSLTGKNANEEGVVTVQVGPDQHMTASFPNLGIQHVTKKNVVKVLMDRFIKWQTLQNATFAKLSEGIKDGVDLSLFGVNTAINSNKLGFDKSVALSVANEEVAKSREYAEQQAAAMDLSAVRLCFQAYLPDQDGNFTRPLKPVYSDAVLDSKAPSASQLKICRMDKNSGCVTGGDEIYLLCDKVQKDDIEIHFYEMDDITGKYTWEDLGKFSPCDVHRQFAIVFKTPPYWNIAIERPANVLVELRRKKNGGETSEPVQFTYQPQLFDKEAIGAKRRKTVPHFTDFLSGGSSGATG

GST-Co-NF-kB = molecular target: T3, GST-Co-NF-kB (Capsaspora owczarzaki, UniProt F1ARL5 200-546)
T3 sequence: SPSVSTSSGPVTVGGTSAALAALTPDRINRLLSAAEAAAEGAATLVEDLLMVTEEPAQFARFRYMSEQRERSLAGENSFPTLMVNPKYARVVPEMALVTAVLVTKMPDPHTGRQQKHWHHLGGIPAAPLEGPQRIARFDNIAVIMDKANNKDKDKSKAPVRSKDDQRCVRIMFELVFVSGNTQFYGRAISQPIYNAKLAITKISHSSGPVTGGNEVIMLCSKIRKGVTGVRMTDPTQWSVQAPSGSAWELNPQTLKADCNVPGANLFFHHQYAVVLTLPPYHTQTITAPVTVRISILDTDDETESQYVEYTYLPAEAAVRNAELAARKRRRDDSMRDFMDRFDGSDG

GST-Dm-Relish = molecular target: T4, GST-Dm-Relish (Drosophila melanogaster, UniProt Q94527 99-473)
T4 sequence: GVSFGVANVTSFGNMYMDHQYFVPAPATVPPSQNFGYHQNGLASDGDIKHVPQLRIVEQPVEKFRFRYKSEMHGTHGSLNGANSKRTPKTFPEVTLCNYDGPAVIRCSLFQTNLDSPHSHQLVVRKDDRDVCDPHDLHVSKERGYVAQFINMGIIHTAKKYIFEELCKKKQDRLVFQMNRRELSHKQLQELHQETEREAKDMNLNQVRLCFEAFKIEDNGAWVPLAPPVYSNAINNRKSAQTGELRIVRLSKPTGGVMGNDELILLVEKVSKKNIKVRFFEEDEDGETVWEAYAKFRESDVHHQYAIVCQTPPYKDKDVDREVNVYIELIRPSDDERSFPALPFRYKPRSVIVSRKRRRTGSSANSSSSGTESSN

GST-Aq-NF-kB = molecular target: T5, GST-Aq-NF-kB (Amphimedon queenslandica, UniProt A9Y5G7 2-389)
T5 sequence: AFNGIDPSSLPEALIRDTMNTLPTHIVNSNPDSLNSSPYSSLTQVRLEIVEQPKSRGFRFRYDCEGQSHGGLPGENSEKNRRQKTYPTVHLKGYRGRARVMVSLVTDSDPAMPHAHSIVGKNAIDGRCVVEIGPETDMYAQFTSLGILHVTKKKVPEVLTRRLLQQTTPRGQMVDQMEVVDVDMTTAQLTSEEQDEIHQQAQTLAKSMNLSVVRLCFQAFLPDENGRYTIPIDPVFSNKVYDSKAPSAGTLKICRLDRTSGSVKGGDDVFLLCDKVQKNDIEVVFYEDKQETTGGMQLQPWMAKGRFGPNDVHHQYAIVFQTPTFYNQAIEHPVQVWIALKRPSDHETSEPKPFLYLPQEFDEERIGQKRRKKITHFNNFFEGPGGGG

GST-Hu-p50 = GST-Hu-p50 (Homo sapiens, UniProt P19838 7-356)
GST-Hu-p50, sequence (P19838 7-356): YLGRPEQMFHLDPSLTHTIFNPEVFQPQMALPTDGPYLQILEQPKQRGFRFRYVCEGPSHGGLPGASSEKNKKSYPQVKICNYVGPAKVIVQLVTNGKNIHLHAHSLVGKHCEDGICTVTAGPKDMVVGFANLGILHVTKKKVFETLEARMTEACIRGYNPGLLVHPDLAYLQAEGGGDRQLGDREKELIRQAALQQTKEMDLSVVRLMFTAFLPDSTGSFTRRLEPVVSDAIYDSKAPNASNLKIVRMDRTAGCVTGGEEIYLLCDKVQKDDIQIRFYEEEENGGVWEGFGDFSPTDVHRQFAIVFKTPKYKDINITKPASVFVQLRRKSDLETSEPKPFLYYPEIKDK

Sequence | binding signal (GST-Ap-NF-kB RHD) [z-score] | binding signal [1] [z-score] | binding signal (GST-Co-NF-kB) [z-score] | binding signal (GST-Dm-Relish) [z-score] | binding signal (GST-Aq-NF-kB) [z-score] | binding signal (GST-Hu-p50) [z-score]
CCGATTAACATCAGGGGTTTTACTGATGTTAATCGGGTCTTGATTCGCTTGACGCTGCTG | 5.39 | 5.15 | 1.49 | 7.6 | 5.84 | 5.77
CCGATTAACATCAGGAACCCCCCTGATGTTAATCGGGTCTTGATTCGCTTGACGCTGCTG | 8.98 | 6.2 | 3.38 | 9.74 | 7.32 | 5.86
CCGATTAACATCAGATCCCCCCCTGATGTTAATCGGGTCTTGATTCGCTTGACGCTGCTG | 8.16 | 5.56 | 6.72 | 5.21 | 5.39 | 5.36
CCGATTAACATCAGGGAGTTTACTGATGTTAATCGGGTCTTGATTCGCTTGACGCTGCTG | 3.14 | 4.14 | 1.37 | 5.53 | 5.6 | 4.19
CCGATTAACATCAGGGCTCCCCCTGATGTTAATCGGGTCTTGATTCGCTTGACGCTGCTG | 7.08 | 5.82 | 4.76 | 7.28 | 8.12 | 5.6
CCGATTAACATCAGGGGGTTGCATGATGTTAATCGGGTCTTGATTCGCTTGACGCTGCTG | 5.29 | 3.67 | 2.22 | 4.83 | 4.08 | 5.29
CCGATTAACATCAAAAACCACCCTGATGTTAATCGGGTCTTGATTCGCTTGACGCTGCTG | 4.27 | 3.46 | 2.76 | 7.76 | 4.53 | 5.64
CCGATTAACATCAGGAGTCCCCCTGATGTTAATCGGGTCTTGATTCGCTTGACGCTGCTG | 8.32 | 6.17 | 4.42 | 8.71 | 6.95 | 5.55
CCGATTAACATCAAGAGTCCCCCTGATGTTAATCGGGTCTTGATTCGCTTGACGCTGCTG | 7.54 | 5.23 | 5.05 | 5.74 | 5.26 | 5.46
CCGATTAACATCAAAACACCCCCTGATGTTAATCGGGTCTTGATTCGCTTGACGCTGCTG | 6.39 | 5.71 | 5.54 | 6.95 | 6.53 | 6.04
CCGATTAACATCAGAAGTCCCCCTGATGTTAATCGGGTCTTGATTCGCTTGACGCTGCTG | 7.95 | 7.32 | 5.95 | 7.74 | 6.54 | 6.36
CCGATTAACATCAGGGGGAGTTATGATGTTAATCGGGTCTTGATTCGCTTGACGCTGCTG | 6.7 | 5.95 | 7.05 | 5.28 | 6.18 | 6.55
CCGATTAACATCAGGGGGAGCACTGATGTTAATCGGGTCTTGATTCGCTTGACGCTGCTG | 5.93 | 3.91 | 6.25 | 7.14 | 5.5 | 4.89
CCGATTAACATCAGGGACGCCCCTGATGTTAATCGGGTCTTGATTCGCTTGACGCTGCTG | 6.59 | 5.71 | 1.13 | 7.12 | 7.88 | 4.5
CCGATTAACATCAAATAAGCCCCTGATGTTAATCGGGTCTTGATTCGCTTGACGCTGCTG | 3.57 | 5.54 | 1.15 | 4.29 | 5.74 | 4.31
CCGATTAACATCAGGGGGGAGAATGATGTTAATCGGGTCTTGATTCGCTTGACGCTGCTG | 6 | 4.08 | 7.95 | 3.85 | 4.82 | 6.41
CCGATTAACATCACAAATACCCCTGATGTTAATCGGGTCTTGATTCGCTTGACGCTGCTG | 5.46 | 4.42 | 4.04 | 3.75 | 4.3 | 5.3
CCGATTAACATCAAGGAACCCCCTGATGTTAATCGGGTCTTGATTCGCTTGACGCTGCTG | 8.43 | 5.99 | 2.03 | 10.4 | 6.6 | 6.57
